# G9a inh – inhibitors of human histone lysine methyltransferase G9a. G9a H3K9 monomethylation, AlphaScreen, 2 h. AID 504332. Potency, µM (highest dose often 102 µM), without a hit: top-dose activity, negative = inhibition, actives largely listed as inhibitors. hit rate 8.8% among 350,000; also: % is scaled to controls: 0 for no effect and ±100 for the full control effect; nearly all actives have a fitted effect of over 75% in size
#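 AlphaScreen read-out: biotin-H3K9 peptide (500 nM) methylation by 20 nM enzyme with 20 uM SAM, 2 h at room temperature after 15 min compound preincubation; anti-monomethyl H3K9 antibody plus donor/acceptor beads, 10 min dark.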
# HP1b chromo inh – HP1-beta chromodomain-methylated histone interaction inhibition | P83916 | AlphaScreen HP1-beta / biotin-H3K9me3 peptide binding | Potency, µM (titrated, usually from 114 µM), for the others: at the highest dose activity change, negative = inhibition, hits mostly inhibitors | hit rate 0.56% among 390,000 | AID 540317; also: nearly all actives have a fitted effect of over 70% in size
#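 Compound inhibition of the preformed complex between 50 nM HP1-beta and 50 nM biotinylated H3K9me3 peptide was read by AlphaScreen. Buffer was PBS pH 7.4 with 0.01% Tween-20. Incubations ran 30 min at room temperature, with 10 ug/mL donor/acceptor beads.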
# L3MBTL1 block – inhibitors of human L3MBTL1; AID 485360; hit rate 0.66% among 230,000; AlphaScreen L3MBTL1–H3K9me1 peptide binding; Q9Y468; Potency, µM (series often up to 57.1 µM), inactives show at the top dose activity, negative = inhibition, actives largely listed as inhibitors; also: % is scaled to controls: 0 for no effect and ±100 for the full control effect; nearly all actives have a fitted effect of over 60% in size
#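 L3MBTL1 50 nM + b-AHA-H3(1-15)K9me1 75 nM, 30 min RT; compound added, 30 min RT; streptavidin donor/Ni-chelate acceptor beads 10 ug/mL each final, 30 min RT dark; AlphaScreen read.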
# JMJD2A Tudor inh – blocks the human JMJD2A Tudor domain; AlphaScreen JMJD2A-Tudor / H3K4me3 peptide binding; Potency, µM (titrated, usually from 114 µM), for inactives: at the highest dose activity change, negative = inhibition, most hits filed as inhibitors; hit rate 4.4% among 390,000; AID 504339; also: % is scaled to controls: 0 for no effect and ±100 for the full control effect; nearly all actives have a fitted effect of over 50% in size
# Target sequence (O75164 whole entry, looked up, the tested form may be a part): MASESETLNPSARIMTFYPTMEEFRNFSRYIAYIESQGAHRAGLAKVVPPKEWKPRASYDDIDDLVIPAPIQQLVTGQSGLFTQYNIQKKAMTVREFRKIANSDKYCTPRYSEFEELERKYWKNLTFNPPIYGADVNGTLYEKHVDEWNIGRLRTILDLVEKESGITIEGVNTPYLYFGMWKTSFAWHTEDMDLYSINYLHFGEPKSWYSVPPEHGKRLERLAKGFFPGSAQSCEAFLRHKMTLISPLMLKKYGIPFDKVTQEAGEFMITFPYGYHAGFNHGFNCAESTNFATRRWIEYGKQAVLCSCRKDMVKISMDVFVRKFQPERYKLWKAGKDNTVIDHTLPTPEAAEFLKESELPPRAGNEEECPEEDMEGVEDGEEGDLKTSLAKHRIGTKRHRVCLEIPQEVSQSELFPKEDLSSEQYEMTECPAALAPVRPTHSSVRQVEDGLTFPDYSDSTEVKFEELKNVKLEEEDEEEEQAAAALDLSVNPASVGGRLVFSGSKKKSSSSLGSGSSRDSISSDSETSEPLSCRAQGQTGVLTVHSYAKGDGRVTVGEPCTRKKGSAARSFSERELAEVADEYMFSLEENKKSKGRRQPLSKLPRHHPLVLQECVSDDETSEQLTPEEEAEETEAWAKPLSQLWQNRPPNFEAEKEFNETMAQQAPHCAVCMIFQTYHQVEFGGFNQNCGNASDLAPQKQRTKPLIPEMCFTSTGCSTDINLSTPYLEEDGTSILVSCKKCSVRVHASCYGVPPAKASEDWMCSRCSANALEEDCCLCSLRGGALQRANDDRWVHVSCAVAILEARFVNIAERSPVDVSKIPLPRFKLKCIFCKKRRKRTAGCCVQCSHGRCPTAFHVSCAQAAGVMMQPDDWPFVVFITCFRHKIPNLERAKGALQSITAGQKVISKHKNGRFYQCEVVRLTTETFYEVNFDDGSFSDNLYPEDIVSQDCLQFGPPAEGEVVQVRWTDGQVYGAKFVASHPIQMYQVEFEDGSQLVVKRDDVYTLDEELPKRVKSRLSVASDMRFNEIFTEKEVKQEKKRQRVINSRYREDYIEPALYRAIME
# GLS inhibitor – blocks human kidney-isoform glutaminase activity; hit rate 0.21% among 410,000; Potency, µM (highest dose often 45.5 µM), inactives show at the top dose activity change, negative = inhibition, most hits filed as inhibitors; O94925; AID 624170; GLS enzymatic activity, qHTS titration; also: % is scaled to controls: 0 for no effect and ±100 for the full control effect
#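 hKGA in 45 mM KH2PO4 (pH 8.2), 0.02% Tween-20 with compound, then 1mM L-Glutamine (stock as added) plus glutamate oxidase/HRP/Amplex red coupling mix. Fluorescence read initially and after 30 min at RT; signal change reflects glutamate formation.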
# BAZ2B block – blocks human BAZ2B. Q9UIF8. AlphaScreen BAZ2B-H3K14Ac peptide displacement. Potency, µM (highest dose often 114 µM), inactives show top-dose activity change, negative = inhibition, actives largely listed as inhibitors. hit rate 4.4% among 360,000. AID 504333; also: % is scaled to controls: 0 for no effect and ±100 for the full control effect; nearly all actives have a fitted effect of over 60% in size
#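 Inhibition is scored as reduced AlphaScreen emission. The BAZ2B/b-H3(5-23)K14Ac complex (50 nM each) in PBS pH 7.4, 0.01% Tween-20 meets compound (up to 110 uM) for 30 min at RT before bead addition.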
# Numbers without * were called inactive; ? = inconclusive; nt = no result shown; [ ] = another dose, or the depositor's remark. Rows were chosen to be rich in hits. Some 10% of all compounds tested hit in one or more screens of this group. Calls follow the shape of the dose curve; as a rule, active = well fitted curve in the direction sought with a large enough effect; inconclusive = small, poorly fitted or top-dose-only effect, or another doubt; inactive = no such curve, though single readings can be large; an effect the other way counts as inactive or inconclusive. Potency is read from the fitted curve at half-maximal effect.
SMILES,G9a inh,HP1b chromo inh,L3MBTL1 block,JMJD2A Tudor inh,GLS inhibitor,BAZ2B block
Nc1ccccc1Nc1cc(-c2ccccc2)nn1-c1ccccc1,32µM*,?,?,32µM*,5%,35µM*
NC(=O)c1c(NC(=O)CSc2nnc(-c3ccco3)n2-c2ccccc2)sc2c1CCC2,?,?,10µM*,?,-2%,50µM*
O=C(Nc1noc2ccccc12)c1ccc(F)cc1,25%[59 µM],51%,nt,6%,0%,4%
COc1ccc(CN2CCNC(=O)C2CC(=O)NCCCn2cccn2)cc1C (configuration not stated),11%[0.501 µM],33%,nt,-5%,8%,-15%
O=C(OCc1ccc([N+](=O)[O-])cc1)c1ccc2ccccc2n1,?,0%,nt,-2%,11%,-9%
COc1ccc(N2CCN(C(=S)NCCc3ccccc3)CC2)cc1,nt,-23%,nt,-15%[11.4 µM],-5%,nt
Cc1ccc(S(=O)(=O)Nc2c(C(=O)O)[nH]c3ccccc23)cc1C,16µM*,48%,nt,-26%,-8%,?
Cc1ccc(-n2c(CCc3nc4ccccc4[nH]3)n[nH]c2=S)cc1,?,-2%,0%,7.9µM*,-19%,-6%
CCn1c(=O)c(C(=O)CN2c3ccccc3CC2C)c(N)n(Cc2ccccc2)c1=O (configuration not stated),22µM*,?,-18%,?,27%,35µM*
Cn1cccc1CC(=O)N/N=C/c1ccc(Cl)cc1,nt,11%,-15%,-21%,1%,?
Cc1c(Cl)c(-c2n[nH]c(=S)n2CC(C)C)nn1C,35µM*,?,11%,5µM*,-12%,29%
COc1cccc(OC)c1OCCCN1CCC(Cc2ccccc2)CC1,25µM*,?,nt,20µM*,12%,-35%
CCN(CC)C(=O)c1sc(NC(=O)c2ccc3c(c2)OCO3)c(C(N)=O)c1C,nt,14%,nt,6%,0%,-10%
COc1ccc2c(c1)c1c(c(=O)n(-c3ccccc3)c(=O)n1CC(=O)NCCC1=CCCCC1)n2C,3%[59 µM],20%,nt,-6%,4%,-3%
CCN(CC)CCn1c(NCc2cccc(OC)c2)nc2ccccc21,50µM*,16%,nt,-24%,48%,-22%
C#CC[N+]1(CC#Cc2ccccc2)CCCC1,-6%[0.501 µM],26%,14%,-14%,-4%,-4%
O=C(NCCN1CCCC1)c1ccc(Cn2c(=S)[nH]c3ccc(Br)cc3c2=O)cc1,50µM*,12%,nt,-32%,-9%,-19%
CCOc1ccc2c(c1)c(=O)c(C(=O)c1ccc(C)cc1)cn2Cc1ccccc1OC,-48%[59 µM],2%,nt,-28%,5%,?
O=C(CSc1ncc(-c2ccc(F)cc2)[nH]1)N1CCCCC1,45µM*,13%,1%,-26%,20%,?
CN(C)CCCN(C(=O)c1ccc(S(=O)(=O)N2CCc3ccccc3C2)cc1)c1nc2ccc(F)cc2s1,40µM*,-31%,nt,?,-6%,-31%
CC(C)OCCCNc1ncc2c(n1)CC(c1ccc(N(C)C)cc1)CC2=O (configuration not stated),35µM*,-9%,-4%,?,27%,-38%
CCOc1ccc(NC(=O)C2CCC(CNS(=O)(=O)c3ccc(Br)s3)CC2)cc1 (configuration not stated),5%[59 µM],2%,nt,-25%,0%,-3%
C=CCn1c(N)c(C(=O)NCCC2=CCCCC2)sc1=S,?,?,-16%,?,-7%,40µM*
Cc1cc(/C=C2\SC(=S)NC2=O)c(C)[nH]1,nt,-23%,-18%,?,7%,45µM*
COc1cccc(NC(=O)CC(C)S(=O)(=O)c2ccc3c(c2)NC(=O)CO3)c1 (configuration not stated),-6%[59 µM],29%,nt,-17%,1%,-2%
CC(C)N(C(=O)Cn1cc(SCC(=O)NCc2ccco2)c2ccccc21)C(C)C,3%,22%,nt,-9%,-8%,3%
O=C(CN1CCCc2ccccc21)N/N=C/c1ccc(O)cc1O,79µM*,-11%,-15%,?,31%,-27%
COc1ccc(C2N3CC4(C)CN2CC(c2ccccc2)(C3)C4=O)cc1 (configuration not stated),2%[59 µM],13%,nt,?,3%,-12%
CCNc1ncc2ncc(=O)n(C)c2n1,-1%[12.7 µM],nt,nt,nt,nt,nt
CCn1c(C)c(C(C)=O)c(N2CCN(c3ccc(OC)cc3)CC2)nc1=S,35µM*,-4%,-20%,-31%,27%,?
